The record followed here is ChEMBL document CHEMBL4513141, “CO-ADD screening of NIH (USA) - Clinical Collection” (2021).

The test system of one test is Klebsiella pneumoniae. To be noted: Concentration 20 uM; ASSAY_TEST Inhibition of Bacterial Growth; detection method Absorption (OD600); MEDIA CAMHB; plate type 384well; NBS; CORNING #3640; time 18 hr.
Another test relates to Candida albicans. To be noted: 20 µM.
In another test the test system is Cryptococcus neoformans. The conditions noted are these: Concentration 20 uM; ASSAY_TEST Inhibition of Fungal Growth; detection method Resazurin; Absorption (OD600-OD570); plate type 384well; NBS; CORNING #3640. For orientation: Resazurin is reduced to fluorescent resorufin, in cell work by metabolically active cells.

Measured potencies and affinities stand elsewhere.

On to `CC(C)Cc1ccc(C(C)C(=O)O)cc1` (stereo not given) [IBUPROFEN], for which the values for the Inhibition in the test with Klebsiella pneumoniae, with Candida albicans and in the test with Cryptococcus neoformans were -1.68%, 13.3% and -3.38%, respectively.
For the compound `COc1c2occc2cc2ccc(=O)oc12` [METHOXSALEN], the Inhibition (as a rule, the change of the read-out against control, counted positive when it falls) is 9.19% in the test on Klebsiella pneumoniae, 5.22% with Candida albicans and -0.09% with Cryptococcus neoformans.
For `CCC(=O)O[C@]1(C(=O)SCF)[C@H](C)C[C@H]2[C@@H]3C[C@H](F)C4=CC(=O)C=C[C@]4(C)[C@@]3(F)[C@@H](O)C[C@@]21C` [FLUTICASONE PROPIONATE] the same measures were 6.12%, 10.1% and -1.8%.
In the case of `Cl.O=C(NCC1CCCCN1)c1cc(OCC(F)(F)F)ccc1OCC(F)(F)F` (stereo not given), the values for the Inhibition in the test on Klebsiella pneumoniae, in the test on Candida albicans and with Cryptococcus neoformans were 7.49%, 3.33% and -9.22%, respectively.
`COc1ccc(C2CNC(=O)C2)cc1OC1CCCC1` (stereo not given) [ROLIPRAM]: the Inhibition is 19.56% in the test with Klebsiella pneumoniae, 4.38% in the test on Candida albicans and -5.22% in the test with Cryptococcus neoformans.
